# Compounds without any hit were thinned out: in the full panel of roughly 83,000, 20% have a hit.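 Each cell line was grown in a 96-well plate and treated with one concentration of compound for 48 hours. Values below 10 were considered active.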 Activity calls are given as the source filed them.
# System: T-47D breast
# Test: NCI-60 one-dose screen, 48 h (100 = growth as untreated, 0 = no growth, -100 = all killed)
# Details: 10 µM unless noted
row,Compound,growth
1,CC(C)(C)c1cc(NC(=O)Nc2ccc(-c3cn4c5c(sc4n3)CCc3c[nH]cc3-5)cc2)no1,18.5% (inactive)
2,NS(=O)(=O)c1ccc(Nc2nc(Nc3ccccc3)nc(N3N=C(c4ccc(Cl)cc4)CC3c3ccc(Cl)cc3)n2)cc1 (stereo not given),51.3% (inactive)
3,COc1ccc2sc(NC(=O)CCCCCCNC(=O)C(O)(O)C(F)(F)F)nc2c1,8.02% (active)
4,N#C/C(=C\c1ccc(-c2ccc(Cl)cc2)o1)C(=O)Nc1ncc(Cc2ccc(Br)cc2)s1,18.7% (inactive)
5,C#CCN(C)CCCOc1ccc(NCc2ccc(C(=O)NO)cc2)cc1Cl,0.446% (active)
6,COc1ccc(C(=O)c2c(N)c(C#N)cn2-c2ccc(Cl)cc2Cl)cc1,92.9% (inactive)
7,C/C(=N\NC(=O)/C=C/CC(=O)O)c1nnn(-c2ccc([N+](=O)[O-])cc2)c1C,98.9% (inactive)
8,O=C(/C=C/c1ccc(F)cc1)Nc1cccc2cccnc12,32.8% (inactive)
9,COc1ccccc1N1CCN(C2=C(Cl)C(=O)c3ncccc3C2=O)CC1,19.3% (inactive)
10,NS(=O)(=O)c1cccc(Nc2nc(SCC(=O)c3ccc(Cl)cc3)nc3c2CCC3)c1,90.4% (inactive)
11,CN(C)c1cccc2c(S(=O)(=O)Nc3cccc(-c4csc(NC(=O)CCCCCN5CCN(CCO)CC5)n4)c3)cccc12,82.7% (inactive)
12,O=c1nc(Nc2ccc([N+](=O)[O-])cc2O)sc2ccccc12,31.1% (inactive)
13,NC1C2CCC1CN(c1cnc(C(=O)Nc3cc(F)cc4cccnc34)cn1)C2 (stereo not given),34.2% (inactive)
14,COc1ccc(C2CC(c3cccc(OCCCCOc4cccc(C5=NOC(c6ccc(OC)cc6)C5)c4)c3)=NO2)cc1 (stereo not given),73.7% (inactive)
15,CCc1cc2c(cc1Cl)nc1c(=O)[nH]c(=O)nc-1n2CCOCC(C)(C)C,80.7% (inactive)
16,Clc1ccc2[nH]cc(-c3nn4cc(-c5ccncc5)nc4s3)c2c1,6.38% (active)
17,CN1CCN(c2ccc(Nc3nc(NCCNS(=O)(=O)c4ccc5ccccc5c4)c4sccc4n3)cc2)CC1,55.2% (inactive)
18,CC(C)[C@H]1c2[nH]c3ccccc3c2C[C@H]2C(=O)N(CCCCCCC(=O)NO)CC(=O)N12,62.4% (inactive)
19,O=C(Nc1ccccc1)Nc1nc2ccc([N+](=O)[O-])cc2[nH]1,14.7% (inactive)
20,N#Cc1c(-c2cccs2)cc(-c2cnccn2)nc1SCC(=O)N/N=C/c1ccncc1,101% (inactive)

row,Compound,growth
1,O=C(/C=C/c1ccccc1)c1cccc(O)c1,97.8% (inactive)
2,O=C1[C@@H]2Cc3c([nH]c4ccccc34)[C@H](c3ccc(Br)cc3)N2C(=O)CN1C1CCN(Cc2c(Cl)cccc2Cl)CC1,88.5% (inactive)
3,COc1cccc2c1C=CC1(O2)Oc2cccc(OC)c2C=C1C (stereo not given),45.7% (inactive)
4,CCN(CC)c1ccc(/C=N/NC(=O)c2ccc(NS(C)(=O)=O)cc2)cc1,27.4% (inactive)
5,N#Cc1nc(-c2ccc(Cl)cc2)oc1N1CCC(S(=O)(=O)N2CCOCC2)CC1,103% (inactive)
6,O=C(CCCCCC/C=C\c1csc(Br)n1)NO,76.3% (inactive)
7,COc1ccc(OC)c(NC(=O)CCCCCCNC(=O)C(O)(O)C(F)(F)F)c1,22.4% (inactive)
8,NCCNC(=O)c1cccc(COc2ccccc2NC(=O)c2cc(Br)c(Br)[nH]2)c1,75.9% (inactive)
9,C#CCOc1ccccc1C(OC(=O)c1ccccc1)C(=O)NC(C)(C)C(C)(C)C (stereo not given),73.5% (inactive)
10,O=C(CSc1nc2ccccc2c(=O)n1CCc1ccccc1)Nc1ccc(S(=O)(=O)Nc2ccc(Cl)nn2)cc1,88.6% (inactive)
11,O=C1CSC(c2cn(-c3ccccc3)nc2-c2ccc(Cl)cc2)N1c1ccccc1 (stereo not given),102% (inactive)
12,COc1ccc2c(c1)c(-c1nn3cc(-c4ccncc4)nc3s1)cn2C,42.4% (inactive)
13,O=C(/C=C/c1cc(Cl)ccc1Cl)Nc1ncc(Cc2ccc(Cl)cc2)s1,63.8% (inactive)
14,CC1=C(C)C(=O)C(Nc2cccc(C)c2)=C(Br)C1=O,4.47% (active)
15,COc1ccc(Cn2cc(C#N)c(N)c2C(C)=O)cc1,96.8% (inactive)
16,Cn1ncc2ncc(-c3ccc4ncc(C#N)c(N5CCc6cc(F)c(Cl)cc65)c4c3)cc21,5.2% (active)
17,Cc1ccc2c(n1)C(=O)C(Cl)=C(Nc1ccc(C(F)(F)F)cc1)C2=O,-25.5% (active)
18,CSc1ccc(/C(=N/N=C(N)N)c2ccc(F)cc2)cc1,58.1% (inactive)
19,CC(=O)OC[C@@]12Oc3c(cccc3-c3ccc(O)c4c3O[C@]3(COC(C)=O)C(=C4O)C(=O)C[C@H](C)[C@@H]3OC(C)=O)C(O)=C1C(=O)C[C@H](C)[C@@H]2OC(C)=O,4.37% (active)
20,CCCCOc1ccc(S(=O)(=O)N2CCN(c3nc(C)cc(N4CCOCC4)n3)CC2)cc1,55.9% (inactive)
